In the library only some 13% were active in any assay of this set; here they are far more common.
MARV entry inh: Marburg virus entry inhibition | AID 540276 | Marburg virus pseudotyped entry inhibition, cell reporter | 300,000 tested, 1.8% active | Potency, µM (titrated, usually from 37.8 µM), for the others: at the highest dose activity change, negative = inhibition, most hits filed as inhibitors; calls by dose curve; tested in HEK293 cells; note: potency is the fitted concentration of half-maximal effect; % is set by controls: 0 for no effect and ±100 for the full control effect
HCV inhibitor: blocks hepatitis C virus; Potency, µM (series often up to 41.8 µM), without a hit: top-dose activity change, negative = inhibition, hits mostly inhibitors; 340,000 tested, 3.4% active; Huh7.5.1 HCVcc-Cre infection, luciferase reporter, 44 h; active = well fitted inhibition curve with a large enough effect; inconclusive = small, poorly fitted or top-dose-only effect, or another doubt; inactive = no such curve, though single readings can be large or run the other way; note: potency is the fitted concentration of half-maximal effect; % is set by controls: 0 for no effect and ±100 for the full control effect
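Antiviral activity was scored by luciferase reporter output from cells infected with HCVcc-Cre (~0.5 moi) in presence of compound, 44 h infection period, cells seeded 1,000/well 4 h prior.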
CHX counter: affects cycloheximide protein synthesis inhibition readout, counter-screen; cell reporter, cycloheximide protein synthesis inhibition counterscreen; max response, %; 300,000 tested, 12% active; in the data active = max response mostly above about 13%, no sharp cut-off; inactive = mostly below about 14%; note: read at 38.3 µM for the half of the compounds with a filed dose; 0% is about no effect
LASV entry inh: inhibitors of Lassa virus binding or cell entry; Lassa virus pseudotype entry inhibition, cell reporter; Potency, µM (highest dose often 37.9 µM), for the others: at the highest dose activity change, negative = inhibition, usual class: inhibitors; 300,000 tested, 1.2% active; AID 540256; calls by dose curve; tested in HEK293 cells; note: potency is the fitted concentration of half-maximal effect; % is set by controls: 0 for no effect and ±100 for the full control effect; nearly all actives have a fitted effect of over 50% in size
FMDV inh: antivirals against foot and mouth disease virus. Potency, µM (top dose mostly 57.9 µM), for the others: at the highest dose activity change, negative = inhibition, usual class: inhibitors. FMDV antiviral cell-based qHTS. 410,000 tested, 1.2% active; calls by dose curve; tested in HEK293T cells; note: read-out not given here; potency is the fitted concentration of half-maximal effect; % is set by controls: 0 for no effect and ±100 for the full control effect; nearly all actives have a fitted effect of over 45% in size
Shiga inhibitor: blocks Shiga toxin action in Vero cells | Vero cells, Shiga toxin protein synthesis inhibition reporter | inhibition, % at 38.7 µM | 290,000 tested, 9.2% active; in the data active = inhibition mostly above about 28%, no sharp cut-off; inactive = mostly below about 43%; note: 0% is about no effect
Numbers without * were called inactive; ? = inconclusive; / = no result shown; [ ] = dose if it differs, or a comment.

SMILES	MARV entry inh	HCV inhibitor	CHX counter	LASV entry inh	FMDV inh	Shiga inhibitor
CCNC(=O)CC1C(=O)N(c2ccc(C)cc2)C(=O)N1CCOC (stereo unspecified)	-17.3%[46.1 µM]	-1.8%	1.8	13.2%[46.1 µM]	7.5%	-9.3
COc1ccc(Cn2c(-c3ccc(C)cc3)c[n+]3ccccc23)cc1	?	?	10.1	6.31µM*	?	21.1
N#Cc1nc(-c2ccco2)oc1NCc1ccccc1Cl	1.3%	?	12.4*	10.1%	17.7%	43.8
CC1CCCN(Cc2nc(Cc3ccccc3Cl)no2)C1 (stereo unspecified)	7.0%[46.1 µM]	2.6%	22.9*	5.7%[46.1 µM]	7.8%	37.7*
Cc1nc(-c2ccccc2)sc1C1(C)CC(c2c(Cl)cccc2Cl)=NO1 (stereo unspecified)	/	-15.1%[8.37 µM]	20.1*	/	9.4%	53.3*
CCN(C(=O)COC(=O)c1cnc(C)cn1)C1CCS(=O)(=O)C1 (stereo unspecified)	?	11.6%	/	4.1%	-11.5%	/
COc1ccc(N2CC(C(=O)Nc3nnc(SCc4ccccn4)s3)CC2=O)cc1 (stereo unspecified)	8.1%	14.0%	19.8*	9.6%	-13.3%	-2.1
COc1ccc(-c2ccc(CN3C(C)C(=O)N(Cc4cn(CC5CCCCC5)nn4)CCS3(=O)=O)cc2)cc1 (stereo unspecified)	/	/	/	/	-11.8%	/
Cc1ccc(NC(=O)c2cccc(S(=O)(=O)N(C)c3ccccc3)c2)cc1S(=O)(=O)N1CCOCC1	?	3.98µM*	1.9	?	?	-4.8
COc1ccc(C(=O)NC(=S)N2CCCCC2)cc1	?	25.2%	19.4*	?	41.4%	40.4*
COC(=O)c1ccc(/C=C(\C#N)C(=O)NC(C)c2ccccc2)cc1 (stereo unspecified)	5.3%	11.2µM*	-1.7	/	?	-4.9
Cc1ccc(/C=C2/C(=O)NC(=O)N(CCc3ccc(F)cc3)C2=O)o1	?	18.3%	-1.9	-19.7%	25.1µM*	-5.5
COc1cc(C=NO)nc(-c2ccccn2)c1	?	?	/	1.26µM*	-8.0%	/
CN(C)c1cccc(C(=O)NCc2ccccc2Cl)c1	?	-0.2%	19.4*	-26.1%[46.1 µM]	38.1%	44.7
Cc1cc(NC(=O)CCC(=O)N(C(C(=O)NC(C)(C)C)c2ccccc2Cl)C(C)(C)C)no1 (stereo unspecified)	?	-5.7%	-2.4	/	-10.5%	-12.6
COc1ccnc(Oc2ccc(Cl)cc2)c1C#N	-2.2%[46.1 µM]	16.4%	15.5	-2.0%[46.1 µM]	18.7%	51.1
CS(=O)(=O)c1ccc(-c2csc(-c3cccnc3)n2)cc1	/	-9.0%	39.1*	/	5.0%	54.0
COc1ccc(CCNC(=O)c2ccc(NC3=NC4CS(=O)(=O)CC4S3)cc2)cc1OC (stereo unspecified)	/	7.5%	-2.7	/	22.5%	-7.6
Cc1ccc(-c2nc(NCc3ccco3)n(S(C)(=O)=O)n2)cc1	22.1%[46.1 µM]	-13.7%	-1.8	-0.5%	54.7%	-8.0
Cc1cc(C)cc(NC(=O)c2ccc(NC(=O)c3ccco3)cc2)c1	?	?	0.7	-25.9%[46.1 µM]	?	-8.1
Cc1ccc(NC(=O)C2(C)CCN2C(=O)Cc2ccccc2)cc1C (stereo unspecified)	/	/	/	/	-25.7%	/
CCN(CC)S(=O)(=O)c1cc(NC(=O)c2ccc(Br)s2)ccc1C	?	10µM*	63.8*	?	?	77.4*
COc1ccc(OC)c(NC(=O)/C=C/c2ccccc2[N+](=O)[O-])c1	0.2%	-22.6%	13.2	-0.8%	-2.3%	-26.2
COc1cc(NC(=O)C/C(C)=N/NC(=O)c2ccccn2)c(OC)cc1Cl	?	13.8%	43.6*	?	29.7%	71.6*
Clc1ccc(CSc2nc3ccncc3[nH]2)cc1	/	-10.9%	50.6*	/	-58.6%	51.1*
SMILES	MARV entry inh	HCV inhibitor	CHX counter	LASV entry inh	FMDV inh	Shiga inhibitor
CS(=O)(=O)N(CC(=O)NCc1ccc2c(c1)OCO2)c1ccccc1	8.9%	13.9%	-2.8	8.3%	9.0%	13.1
Cc1[nH]c2ccccc2c1C(C[N+](=O)[O-])c1cccs1 (stereo unspecified)	?	-11.7%	0.8	?	?	-4.4
CCOc1cccc(C(=O)NC(=S)Nc2cccc(NC(=O)c3ccccc3Cl)c2)c1	?	-9.2%	13.8*	?	-19.6%	24.5
Cn1c(Cc2cccs2)nnc1SCC(=O)Nc1ccccc1F	0.1%	13.9%	/	12.5%	-8.7%	/
CC(=O)NC(C)c1nc2ccccc2n1Cc1ccccc1Cl (stereo unspecified)	-1.7%[46.1 µM]	/	/	-1.2%[46.1 µM]	-11.5%	/
CN(C)c1ccnc(Oc2ccccc2)c1C#N	23.2%	5.7%	12.2	1.2%	2.8%	19.1
O=C(NC(=S)Nc1ccc(N2CCCCC2)c(Cl)c1)c1ccc2c(c1)OCCO2	1.41µM*	3.55µM*	-4.4	?	?	-1.9
Fc1ccccc1-c1csc(-c2cccnc2)n1	29.4%[46.1 µM]	-6.0%	47.8*	?	62.6%	37.8*
CCN1CCc2c(sc(NC(=O)C3COc4ccccc4O3)c2C(N)=O)C1 (stereo unspecified)	4.4%	/	19.0*	-2.5%	24.9%	62.2
COc1ccc(Oc2ccccc2/C=N/O)cc1	?	?	-2.8	-10.6%	?	-3.9
N/C(Cc1cccc2ccccc12)=N\O	?	11.1%	-2.3	0.9%	-1.9%	10.5
CCOC(=O)COc1ccccc1/C=N/Nc1nnc2c3ccccc3n(C)c2n1	-23.4%[46.1 µM]	13.4%	/	-25.2%	-12.3%	/
COc1ccc(NC(=S)Nc2ccc3nc(C)c(C)nc3c2)cc1	-23.4%	-10.5%	2.7	0.6%	-10.3%	-7.0
COCC(=O)N(CCN(C)C)Cc1cc2cc3c(cc2nc1Cl)OCO3	/	23.3%	6.6	/	1.6%	8.8
CCOc1ccc(C2CC(=O)c3c([nH]c(C(=O)OC4CCCCCC4)c3C)C2)cc1 (stereo unspecified)	3.3%[46.1 µM]	/	/	13.0%[46.1 µM]	-45.8%	/
O=C(Nc1ccnn1C1CCN(C(=O)c2c(F)cccc2F)CC1)C1CC1	-1.7%	18.6%	-1.8	3.6%	-15.2%	3.2
COc1cccc2cc(/C(=N/O)c3ccc(Br)cc3)oc12	-29.4%	-28.9%	5.4	-22.4%	-19.0%	-9.8
Cc1ccc(CN2CCN(CC(C)C)C(CCO)C2)s1 (stereo unspecified)	?	-2.4%	38.6*	?	60.7%	82.3*
CCOc1ccccc1C(=O)Nc1nnc(CC)s1	/	11.2µM*	14.1*	/	5.9%	24.5*
CN(CCc1ccccc1)C(=O)c1cc(COc2ccc(F)cc2Cl)on1	/	8.8%	43.3*	/	9.2%	74.5*
O=C(/C=C/c1ccccc1[N+](=O)[O-])Nc1cccnc1	?	11.4%	35.7*	?	28.8%	44.8*
O=C(Nc1sc2c(c1C(=O)O)CCCC2)C(=O)N1CCOCC1	/	-0.7%	19.7*	/	20.7%	33.0*
COc1cc(C(=O)OCC(=O)Nc2cccc(S(=O)(=O)N3CCOCC3)c2)ccc1OCC(C)C	-19.8%	-3.9%	/	12.9%	4.0%	/
CCOc1ccccc1C(=O)Nc1cccc(-c2ccc3nncn3n2)c1	7.08µM*	?	-1.7	?	-29.1%	-8.2
CSc1ncc(CN2CCN(C3CCCCC3)C(CCO)C2)cn1 (stereo unspecified)	3.7%[46.1 µM]	4.9%	2.0	17.2%[46.1 µM]	-20.9%	2.8
S=C(c1ccc(OCc2ccccc2)cc1)N1CCCC1	/	-22.2%	20.9*	/	56.6%	39.4*
C#CCN(C[C@H]1[C@H](OC(=O)NCC2CCCCC2)[C@H](OC(=O)NCC2CCCCC2)C[C@H]2C(=O)N(c3ccccc3)C(=O)[C@@H]12)S(=O)(=O)c1ccc(C)cc1	/	/	/	/	-28.5%	/
COc1ccc(CCNC(=O)Cn2nnc(-c3ccc(OC)c(OC)c3)n2)cc1OC	0.2%[46.1 µM]	-28.6%	-1.6	?	-17.3%	-26.7

Bioassay records: PubChem, National Center for Advancing Translational Sciences (NCATS)
